We go through ten molecules from PubChem BioAssay (NCI).

The panel holds about 79,000 compounds, 15% with a hit somewhere; the sample as a whole holds those more often. Values without a mark were called inactive. The source made the active and inactive calls. No stated cut-off is given here; in the data, active means growth inhibition above about 70%; inactive means the rest.

Test [1] in a line: NCI Yeast Anticancer Drug Screen. Data for the rad50 strain (AID 155).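 Further: 0% = growth of vehicle-only cultures of the same strain.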 The following applies: S. cerevisiae rad50 strain growth inhibition, active compounds read high. The method in brief:
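Compounds were tested on a yeast strain with an engineered DNA damage repair alteration; the reported value is growth inhibition normalised to vehicle treatment.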

A short description of test [2]: NCI Yeast Anticancer Drug Screen. Data for the mec2-1 strain (AID 157). Conditions: S. cerevisiae mec2-1 strain, active compounds read high. The method, boiled down:
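Cells of the genetically defined mec2-1 yeast strain are incubated with test compound. Inhibition of growth is calculated against vehicle-treated controls.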

A short description of test [3]: NCI Yeast Anticancer Drug Screen. Data for the sgs1 mgt1 strain (AID 161).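 Further: 0% = growth of cultures given vehicle only.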 Conditions: S. cerevisiae sgs1 mgt1 strain, active compounds read high. The method in brief:
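Mutant yeast exposed to compound; growth scored against vehicle-only wells.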

Test [4] in a line: NCI Yeast Anticancer Drug Screen. Data for the cln2 rad14 strain (AID 165).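 Further: 0% = growth equal to vehicle treated cultures.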 The following applies: S. cerevisiae cln2 rad14 strain, active compounds read high. The method in brief:
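The screen exposed genetically defined yeast (cln2 rad14) to test compounds and scored growth inhibition relative to vehicle-treated controls.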

Test [5] is described as follows: NCI Yeast Anticancer Drug Screen. Data for the bub3 strain (AID 167). Conditions: S. cerevisiae bub3 mutant strain, active compounds read high. The method in brief:
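Growth of a checkpoint-deficient yeast mutant is measured after compound exposure. Values represent inhibition relative to vehicle.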

Test [6] is described as follows: NCI Yeast Anticancer Drug Screen. Data for the mlh1 rad18 strain (AID 175). Conditions: S. cerevisiae mlh1 rad18 strain growth inhibition, active compounds read high. The method, boiled down:
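Compound-treated yeast growth, normalised to vehicle controls. Strain bears defined DNA repair mutations.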

Setting [7] is: at 5.0 µM (retest, dose inferred, filed as 0.5).
Setting [8] is: at 50.0 µM (retest, dose inferred, filed as 5.0).

With `CCCCCCCCCCCCCCCCCCOP(=O)([O-])OC1CC[N+](C)(C)CC1`, the growth inhibition was 93% (active) in test [1] (setting [7]); 99% (active) in test [1] (setting [8]); 90% (active) in test [1] (at 50.0 µM); 98% (active) in test [2] (setting [7]); 99% (active) in test [2] (setting [8]); 92.5% (active) in test [2] (at 50.0 µM). The growth inhibition in test [3] (setting [7]) is 98% (active); in test [3] (setting [8]), 99% (active); in test [3] (at 50.0 µM), 91% (active); in test [4] (setting [7]) it was 96% (active); in test [4] (setting [8]), 99% (active); in test [4] (at 50.0 µM), 90.2% (active). Also, the growth inhibition was 97% (active) in test [5] (setting [7]); 99% (active) in test [5] (setting [8]); 89% (active) in test [5] (at 50.0 µM); 97% (active) in test [6] (setting [7]); 99% (active) in test [6] (setting [8]); 92.5% (active) in test [6] (at 50.0 µM).
`O=Nc1ccccc1N=O`: the growth inhibition is 48% in test [1] (setting [7]); 99% (active) in test [1] (setting [8]); 99.5% (active) in test [1] (at 50.0 µM); 30% in test [2] (setting [7]); 99% (active) in test [2] (setting [8]); 99.4% (active) in test [2] (at 50.0 µM). Moreover, the growth inhibition in test [3] (setting [7]) is 59%; in test [3] (setting [8]), 99% (active); in test [3] (at 50.0 µM), 99.2% (active); in test [4] (setting [7]), 36%; in test [4] (setting [8]), 97% (active); in test [4] (at 50.0 µM), 98.3% (active). For the same molecule, the growth inhibition was 80% (active) in test [5] (setting [7]); 99% (active) in test [5] (setting [8]); 99.3% (active) in test [5] (at 50.0 µM); 91% (active) in test [6] (setting [7]); 99% (active) in test [6] (setting [8]); 99.4% (active) in test [6] (at 50.0 µM).
For `N#CSCc1ccc(CSC#N)c(Cl)c1`, the growth inhibition in test [1] (setting [7]) is 10%; in test [1] (setting [8]) it was 93% (active); in test [1] (at 50.0 µM) it was 59.7%; in test [2] (setting [7]), 0%; in test [2] (setting [8]) it was 91% (active); in test [2] (at 50.0 µM), 40.4%. Besides, the growth inhibition in test [3] (setting [7]) is 18%; in test [3] (setting [8]), 91% (active); in test [3] (at 50.0 µM), 41%; in test [4] (setting [7]), 4%; in test [4] (setting [8]), 88% (active); in test [4] (at 50.0 µM), 60.8%. Besides, the growth inhibition is 11% in test [5] (setting [7]); 98% (active) in test [5] (setting [8]); 39.1% in test [5] (at 50.0 µM); 4% in test [6] (setting [7]); 96% (active) in test [6] (setting [8]); 93.3% (active) in test [6] (at 50.0 µM).
As for `O=C(O)c1c2c(cc3c1CC1(Cc4cc5c(cc4C1=O)CCC5)C3)CCC2` (stereo not given), the growth inhibition in test [1] (setting [7]) is 67%; in test [1] (setting [8]), 67%; in test [1] (at 50.0 µM) it was 89.4% (active); in test [2] (setting [7]), 58%; in test [2] (setting [8]), 58%; in test [2] (at 50.0 µM), 87.5% (active). The growth inhibition in test [3] (setting [7]) was 57%; in test [3] (setting [8]), 57%; in test [3] (at 50.0 µM) it was 87.3% (active); in test [4] (setting [7]), 37%; in test [4] (setting [8]), 37%; in test [4] (at 50.0 µM), 88.7% (active). For the same molecule, the growth inhibition in test [5] (setting [7]) is 42%; in test [5] (setting [8]) it was 42%; in test [5] (at 50.0 µM) it was 87.2% (active); in test [6] (setting [7]), 55%; in test [6] (setting [8]), 55%; in test [6] (at 50.0 µM) it was 86.5% (active).
As to `O=C1CSC(c2cccc([N+](=O)[O-])c2)N1c1ccc(-c2ccc(-n3c(-c4ccccc4)nc4ccccc4c3=O)cc2)cc1` (stereo not given), the growth inhibition in test [1] (setting [7]) was -12%; in test [1] (setting [8]), 72% (active); in test [1] (at 50.0 µM), 25.1%; in test [2] (setting [7]), -2%; in test [2] (setting [8]), 36%; in test [2] (at 50.0 µM), 59.5%. Moreover, the growth inhibition in test [3] (setting [7]) is 2%; in test [3] (setting [8]), 78% (active); in test [3] (at 50.0 µM), -29.4%; in test [4] (setting [7]) it was 26%; in test [4] (setting [8]), 48%; in test [4] (at 50.0 µM), 34%. In addition, the growth inhibition was -12% in test [5] (setting [7]); 91% (active) in test [5] (setting [8]); 87.8% (active) in test [5] (at 50.0 µM); 9% in test [6] (setting [7]); 90% (active) in test [6] (setting [8]); 83.2% (active) in test [6] (at 50.0 µM).
In the case of `CCCCCCCCCCCCCCCCOP(=O)([O-])OCC[N+](C)(C)C`, the growth inhibition was 99% (active) in test [1] (setting [7]); 99% (active) in test [1] (setting [8]); 99.8% (active) in test [1] (at 50.0 µM); 99% (active) in test [2] (setting [7]); 100% (active) in test [2] (setting [8]); 99.6% (active) in test [2] (at 50.0 µM). Also, the growth inhibition in test [3] (setting [7]) is 66%; in test [3] (setting [8]), 100% (active); in test [3] (at 50.0 µM), 99.6% (active); in test [4] (setting [7]), 97% (active); in test [4] (setting [8]) it was 99% (active); in test [4] (at 50.0 µM), 99.2% (active). Besides, the growth inhibition in test [5] (setting [7]) is 99% (active); in test [5] (setting [8]), 99% (active); in test [5] (at 50.0 µM), 99.7% (active); in test [6] (setting [7]), 98% (active); in test [6] (setting [8]) it was 99% (active); in test [6] (at 50.0 µM) it was 99.8% (active).
Take `CN1c2ccccc2C(C)(C)C12C=Cc1cc(O)ccc1O2` (stereo not given): the growth inhibition in test [1] (setting [7]) was 20%; in test [1] (setting [8]), 31%; in test [1] (at 50.0 µM), 70.8% (active); in test [2] (setting [7]), 9%; in test [2] (setting [8]), 10%; in test [2] (at 50.0 µM) it was 47.6%. Also, the growth inhibition in test [3] (setting [7]) is 8%; in test [3] (setting [8]), 38%; in test [3] (at 50.0 µM), 61.9%; in test [4] (setting [7]), 14%; in test [4] (setting [8]), 23%; in test [4] (at 50.0 µM), 35.6%. Also, the growth inhibition in test [5] (setting [7]) is -4%; in test [5] (setting [8]), 51%; in test [5] (at 50.0 µM), 52.4%; in test [6] (setting [7]) it was -15%; in test [6] (setting [8]), 33%; in test [6] (at 50.0 µM) it was 54.1%.
`CC(C)(C)N/N=C(\C(=O)NC1=C(Cl)C(=O)c2ccccc2C1=O)C1C=CCS1(=O)=O` (stereo not given): the growth inhibition in test [1] (setting [7]) was 7%; in test [1] (setting [8]), 89% (active); in test [1] (at 50.0 µM) it was 90.2% (active); in test [2] (setting [7]) it was -10%; in test [2] (setting [8]), 65%; in test [2] (at 50.0 µM), 72.3% (active). Further, the growth inhibition in test [3] (setting [7]) is -4%; in test [3] (setting [8]) it was 86% (active); in test [3] (at 50.0 µM) it was 68.4%; in test [4] (setting [7]) it was -26%; in test [4] (setting [8]), 48%; in test [4] (at 50.0 µM) it was 31.3%. Besides, the growth inhibition in test [5] (setting [7]) is 0%; in test [5] (setting [8]), 92% (active); in test [5] (at 50.0 µM), 84% (active); in test [6] (setting [7]), 15%; in test [6] (setting [8]), 81% (active); in test [6] (at 50.0 µM), 61.5%.
`c1cc[c]([Sn]([S]c2cccc3cccnc23)([S]c2cccc3cccnc23)[c]2ccccc2)cc1`: the growth inhibition in test [1] (setting [7]) was 98% (active); in test [1] (setting [8]), 99% (active); in test [1] (at 50.0 µM), 96.8% (active); in test [2] (setting [7]), 99% (active); in test [2] (setting [8]) it was 100% (active); in test [2] (at 50.0 µM), 98% (active). The growth inhibition in test [3] (setting [7]) was 98% (active); in test [3] (setting [8]), 99% (active); in test [3] (at 50.0 µM), 98% (active); in test [4] (setting [7]) it was 98% (active); in test [4] (setting [8]), 98% (active); in test [4] (at 50.0 µM), 95.5% (active). The growth inhibition in test [5] (setting [7]) was 98% (active); in test [5] (setting [8]) it was 99% (active); in test [5] (at 50.0 µM) it was 95.9% (active); in test [6] (setting [7]), 98% (active); in test [6] (setting [8]) it was 99% (active); in test [6] (at 50.0 µM), 97.6% (active).
In the case of `C=CCOc1ccc(N=NC(C#N)C#N)cc1`, the growth inhibition is 8% in test [1] (setting [7]); 88% (active) in test [1] (setting [8]); 98.6% (active) in test [1] (at 50.0 µM); 5% in test [2] (setting [7]); 87% (active) in test [2] (setting [8]); 98.3% (active) in test [2] (at 50.0 µM). In addition, the growth inhibition in test [3] (setting [7]) was 3%; in test [3] (setting [8]), 88% (active); in test [3] (at 50.0 µM), 52.7%; in test [4] (setting [7]) it was 0%; in test [4] (setting [8]) it was 90% (active); in test [4] (at 50.0 µM), 58%. The growth inhibition in test [5] (setting [7]) was -2%; in test [5] (setting [8]) it was 91% (active); in test [5] (at 50.0 µM), 97.8% (active); in test [6] (setting [7]), 4%; in test [6] (setting [8]), 93% (active); in test [6] (at 50.0 µM), 54%.
